Screening results as filed in PubChem BioAssay.
Most compounds without a hit are left out; they make up all but 11% or so of the library.
Pf growth 48h: Primary qHTS for delayed death inhibitors of the malarial parasite plastid, 48 hour incubation; P. falciparum luciferase growth in erythrocytes, 48 h; Potency, µM (titrated, usually from 28.7 µM), inactives show at the highest dose activity change, negative = inhibition, hits mostly inhibitors; 310,000 tested, 5.9% active; AID 504832, 2011
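Cell-based growth assay: transgenic P. falciparum expressing firefly luciferase, cultured in red cells within RPMI 1640 containing 0.5% w/v Albumax, 24 mM bicarbonate and gentamycin. A drop in luciferase activity indicates inhibition.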
AmpC no deterg: qHTS Inhibitors of AmpC Beta-Lactamase (assay without detergent); P00811; AmpC nitrocefin hydrolysis, absorbance 480 nm, 0.0001% Triton; Potency, µM (doses to about 57.1 µM), for inactives: top-dose activity change, negative = inhibition, most hits filed as inhibitors; 330,000 tested, 0.52% active; AID 485341, 2010;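 further: plate controls were no compound for no effect and no enzyme for full effect; nearly all actives have a fitted effect of over 20% in size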
Target sequence (P00811 whole entry, looked up): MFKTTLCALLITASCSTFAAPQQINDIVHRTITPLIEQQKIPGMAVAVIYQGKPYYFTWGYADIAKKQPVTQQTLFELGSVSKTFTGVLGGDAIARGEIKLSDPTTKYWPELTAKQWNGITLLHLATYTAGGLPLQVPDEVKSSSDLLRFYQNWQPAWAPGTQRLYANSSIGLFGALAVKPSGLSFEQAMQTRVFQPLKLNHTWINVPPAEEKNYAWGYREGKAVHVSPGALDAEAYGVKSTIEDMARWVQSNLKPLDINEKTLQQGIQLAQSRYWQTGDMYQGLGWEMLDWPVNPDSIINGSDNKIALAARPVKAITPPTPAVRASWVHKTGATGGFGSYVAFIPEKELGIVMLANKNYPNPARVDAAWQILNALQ
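AmpC (5.3 nM in the dispensed reagent) in 20 mM phosphate pH 7.0 with 0.01% (detergent screen) or 0.0001% Triton X-100 was preincubated with compounds for 15 min at room temperature. Nitrocefin was then added from an 800 uM solution, and hydrolysis was followed at 480 nm.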
AmpC detergent: qHTS Inhibitors of AmpC Beta-Lactamase (assay with detergent) | P00811 | AmpC hydrolysis of nitrocefin, absorbance 480 nm, 0.01% Triton | Potency, µM (series often up to 114 µM), inactives show top-dose activity change, negative = inhibition, usual class: inhibitors | 370,000 tested, 0.041% active;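 further: 0% = no-compound wells and -100% = no-enzyme wells; nearly all actives have a fitted effect of over 25% in size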
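20 mM phosphate pH 7.0 + 0.01% (detergent screen) or 0.0001% Triton X-100; 5.3 nM AmpC reagent; cpd preinc 15 min RT; nitrocefin (800 uM stock) to start; A480 q20 s × 4 min; Activity was normalised to no-enzyme and no-compound control wells.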
AMA1 RON2 block: qHTS for Inhibitors of AMA1-RON; Towards Development of Antimalarial Drug Lead: Primary Screen; 360,000 tested, 0.2% active; Potency, µM (highest dose often 58.2 µM), for the others: at the highest dose activity change, negative = inhibition, hits mostly inhibitors; Plasmodium falciparum AMA1 (3D7) - RON2 peptide interaction; AlphaScreen AMA1-biotinylated RON2 peptide binding;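 further: 0% = vehicle wells and -100% = peptide control; nearly all actives have a fitted effect of over 45% in size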
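AMA1 (3D7) with his tag at 25 nM final met compounds first, then biotinylated RON2 peptide at 25 nM; detection used donor plus acceptor beads, 10 µg/mL apiece, read by AlphaScreen after 30 min at room temperature.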
HCV inh: qHTS Assay for Inhibitors of Hepatitis C Virus (HCV). 340,000 tested, 3.4% active. AID 651820, 2012. Potency, µM (top dose mostly 41.8 µM), for inactives: top-dose activity change, negative = inhibition, most hits filed as inhibitors. Huh7.5.1 HCVcc-Cre infection, luciferase reporter, 44 h
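Infectious HCVcc-Cre (~0.5 moi) was added to cells just after compound, with cells seeded 4 h earlier at 1,000 per well. Luciferase activity after 44 h culture reported infection; substrate was incubated 15 min at room temperature before reading.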
Pf growth 96h: Primary qHTS for delayed death inhibitors of the malarial parasite plastid, 96 hour incubation; P. falciparum luciferase reporter growth, 96 h; Potency, µM (series often up to 28.7 µM), without a hit: at the highest dose activity change, negative = inhibition, hits mostly inhibitors; 320,000 tested, 6.9% active; AID 504834, 2011
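Compounds incubated with erythrocytes infected by luciferase-expressing P. falciparum (2% hematocrit, 0.05% parasitemia final) for 96 hours, 37 C in 5% CO2. Growth inhibition scored as decreased luciferase luminescence.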
Starred values were filed as active, the others as inactive; ! = a repeat was not active; [ ] = remark or other dose. The call rests on the fitted dose curve; in most records, active means well fitted curve in the direction sought with a large enough effect; inconclusive means small, poorly fitted or top-dose-only effect, or another doubt; inactive means no such curve, though single readings can be large; an effect the other way counts as inactive or inconclusive. Unless noted, on the % scale 0 is the no-effect control and ±100 the full control effect; potency means the concentration at half of the fitted maximal effect.

Screening CCc1cc(=O)oc2cc(C)cc(OC(C)C(=O)NC3CCN(Cc4ccccc4)CC3)c12 (stereo not drawn) returned Pf growth 48h inconclusive, AmpC no deterg 10%, AmpC detergent -6%, AMA1 RON2 block -3%, HCV inh 13µM* and Pf growth 96h inconclusive.
Screening O=C(Nc1c(C(=O)c2ccc(Cl)cc2)oc2ccccc12)c1cc(=O)c2ccccc2o1 returned AmpC detergent 11%.
For COc1ccc(C2c3ccc4ccccc4c3Oc3ncn(CCN4CCOCC4)c(=N)c32)cc1OC (stereo not drawn) the results were Pf growth 48h 9.3µM*, AmpC no deterg 163%, AmpC detergent -13%, AMA1 RON2 block -17%, HCV inh inconclusive and Pf growth 96h 13µM*.
`COC(=O)CNC(=O)CNC(=O)c1nn(-c2ccc(OC)c(OC)c2)c(=O)c2ccccc12` gave Pf growth 48h 17%, AmpC no deterg 9%, AmpC detergent -8%, AMA1 RON2 block 5%, HCV inh 6% and Pf growth 96h 28%.
O=C(CN1C(=O)NC2(CCCCCC2)C1=O)c1ccc2c(c1)OCCO2 was read as Pf growth 48h 105%, AmpC no deterg -15%, AmpC detergent inconclusive, AMA1 RON2 block 6%, HCV inh inconclusive and Pf growth 96h 8.3µM*.
For COc1ccc(NC(=O)Cc2c(C)n(C(=O)c3ccc(Cl)cc3)c3ccc(OC)cc23)cc1 the results were Pf growth 48h inconclusive, AmpC no deterg -31%, AmpC detergent -6%, AMA1 RON2 block -11%, HCV inh -6% and Pf growth 96h 3.3µM*.
Screening COc1ccc(S(=O)(=O)N(CC(=O)Nc2ccc(C)cc2)c2ccc(C)cc2)cc1OC returned AmpC detergent 1%.
O=c1c(Cl)c(Cl)cnn1Cc1nnc(-c2ccc(Cl)cc2)o1 was read as Pf growth 48h 1%, AmpC no deterg -34%, AmpC detergent 1%, AMA1 RON2 block 34%, HCV inh 10µM* and Pf growth 96h -43%.
Screening CC1CCCN(C(=O)Cn2c(=O)n(CC3CCC(C(=O)NC(C)C)CC3)c(=O)c3sccc32)C1 (stereo not drawn) returned AmpC detergent 25%.
Screening COc1cccc(CNC(=O)Cc2c(C(=O)O)c(C)cn2C)c1 returned AmpC detergent 9%.
For O=[N+]([O-])c1cc2oc3c(c2c(C=NCc2ccncc2)c1O)CCCC3 the results were Pf growth 48h 10µM*, AmpC no deterg -35%, AmpC detergent -13%, AMA1 RON2 block 6%, HCV inh inconclusive and Pf growth 96h inconclusive.
CN(C(=O)c1cccc(NC(=O)Cc2ccc(NC(=O)C3CCN(C(=O)c4ccccc4)CC3)cc2)c1)C1CCC1 was read as AMA1 RON2 block -10% and HCV inh 10%[8.37 µM].
Screening Cc1cc(C)c(S(=O)(=O)Oc2ccccc2[N+](=O)[O-])c(C)c1 returned AMA1 RON2 block -1% and HCV inh 10µM*.
`CCC(C)(NC(=O)c1ccc(=O)[nH]c1)C(=O)NC1CCCC1` (stereo not drawn) gave Pf growth 48h -3%, AmpC no deterg 2.8µM*, AmpC detergent inconclusive, AMA1 RON2 block 3%, HCV inh 1% and Pf growth 96h -2%.
Screening CCCc1cnc2c(c1SCc1ccc(C(F)(F)F)cc1)c(=O)n(C)c(=O)n2C returned AmpC detergent 2%.
